Measurements: PubChem BioAssay (NCATS)
Records with an inconclusive call do not appear. The source made the active and inactive calls. Calls come from the whole dose curve; as a rule, active = well fitted cell-killing curve with a large enough effect; inconclusive = small, poorly fitted or top-dose-only effect, or effect the other way; inactive = no such curve, though single readings can be large or run the other way.

Test: Quantitative High-Throughput drug screen in 47 multiple myeloma cell lines against the NCATS MIPE library collection: JJN3_DSMZ cell viability assay (AID 1918966; note: nearly all actives have a fitted effect of over 50% in size)
Conditions: JJN3 myeloma cells viability, CellTiter-Glo ATP, 48 h; series mostly up to 45.8 µM
Description: PI: Beverly A. Mock Ph.D.
Laboratory of Cancer Biology and Genetics,
Center for Cancer Research, National Cancer Institute,
National Institute of Health, Bethesda, Maryland
Drug resistance and disease progression are common in multiple myeloma (MM) patients, underscoring the need for new therapeutic combinations. […] We hypothesized that effective combinations would reduce MYC expression and enhance p16 activity. […] These preclinical data identify potentially useful drug combinations for evaluation in drug-resistant MM and reveal potential mechanisms of combined drug sensitivity.
Described herein is the primary MIPE qHTS used to cherrypick compounds. Validated compounds were then further tested for potential synergistic activiy.
[1] Peat TJ, Gaikwad SM, Dubois W, Gyabaah-Kessie N, Zhang S, Gorjifard S, Phyo Z, Andres M, Hughitt VK, Simpson RM, Miller MA, Girvin AT, Taylor A, Williams D, D'Antonio N, Zhang Y, Rajagopalan A, Flietner E, Wilson K, Zhang X, Shinn P, Klumpp-Thomas C, McKnight C, Itkin Z, Chen L, Kazandijian D, Zhang J, Michalowski AM, Simmons JK, Keats J, Thomas CJ, Mock BA. Drug combinations identified by high-throughput screening promote cell cycle transition and upregulate Smad pathways in myeloma. Cancer Lett. 2023 Aug 1;568:216284. doi: 10.1016/j.canlet.2023.216284. Epub 2023 Jun 24. PMID: 37356470; PMCID: PMC10408729.
SEQUENCE No. (e.g., 1, 2, 3, etc.); […] (e.g., Cells, Incubation, Reagent, etc.); VALUE and DESCRIPTION.
1; Cells; 5 uL; white, solid bottom 1536-well Greiner assay plate.
2; Compounds; 23 nL; Kalypsis pin tool (Wako USA) equipped with a 1536-well pin head to transfer to the assay plates.
3; Incubation; 48 hours; 37C incubation.
4; Reagent;5uL; CellTiter Glo (Promega).
5; Detector; 425V; Luminescence; Viewlux PerkinElmer.
NOTES (numbers refer to Sequence numbers above)
1. The cell-based screening methods employed in this study were like those previously published. Briefly, the corresponding myeloma cell lines were screened in 1,536-well plates with 500 cells, 5-uL per well for inhibition of cell viability (assessed by measuring ATP levels with CellTiterGlo).
2. NCATS MIPE 4.0 library of approved and investigational drugs were added using the Kalypsis pin tool. Wells treated with DMSO only for 100% viability and media only wells for 0% viability were used as controls.
3. The assay plates were covered and incubated for 48 hours in a 37C, 5% CO2 incubator with controlled humidity.
4. After 48 hours, CellTilter-GloTM luminescent substrate mix (Promega) reagent was added to the assay plate and plates we incubated for 5 min at room temperature.
5. Signal was measured as median relative luminescence units on a ViewLux (PerkinElmer) multiplate reader.
[1] Heske CM, Davis MI, Baumgart JT, Wilson K, Gormally MV, Chen L, Zhang X, Ceribelli M, Duveau DY, Guha R, Ferrer M, Arnaldez FI, Ji J, Tran HL, Zhang Y, Mendoza A, Helman LJ, Thomas CJ. Matrix Screen Identifies Synergistic Combination of PARP Inhibitors and Nicotinamide Phosphoribosyltransferase (NAMPT) Inhibitors in Ewing Sarcoma. Clin Cancer Res. 2017 Dec 1;23(23):7301-7311. doi: 10.1158/1078-0432.CCR-17-1121. Epub 2017 Sep 12. PMID: 28899971; PMCID: PMC6636827.
Potency is the fitted concentration of half-maximal effect.

| SMILES | Potency |
| --- | --- |
| CC(C)c1ccc2oc3nc(N)c(C(=O)O)cc3c(=O)c2c1 | inactive |
| Cc1cc(Cl)ccc1OCCCC(=O)NO | 0.372 µM (active) |
| Cc1cc2cc3c(C)cc(=O)oc3c(C)c2o1 | 5.26 µM (active) |
| Nc1ccc(S(N)(=O)=O)cc1 | inactive |
| O=C(NOCC1CC1)c1ccc(F)c(F)c1Nc1ccc(I)cc1Cl | 20.9 µM (active) |
| CC(C)C[C@H](NC(=O)[C@H](Cc1ccccc1)NC(=O)c1cnccn1)B(O)O | 0.0166 µM (active) |
| CC(S)C(=O)NCC(=O)O (stereo not given) | inactive |
| CCOC(=O)C1=C(O)C(=O)N(Cc2ccccc2)C1 | 9.35 µM (active) |
| C[C@@H](N)C1CCC(C(=O)Nc2ccncc2)CC1 (stereo not given in full) | inactive |
| Cc1nc(Nc2ncc(C(=O)Nc3c(C)cccc3Cl)s2)cc(N2CCN(CCO)CC2)n1 | 3.32 µM (active) |
| Cc1ccc(S(=O)(=O)NC(=O)NN2CC3CCCC3C2)cc1 (stereo not given) | 23.5 µM (active) |
| Clc1ccc(C(Cn2ccnc2)OCc2c(Cl)cccc2Cl)c(Cl)c1 (stereo not given) | 23.5 µM (active) |
| COc1cc(Nc2c(C#N)cnc3cc(OCCCN4CCN(C)CC4)c(OC)cc23)c(Cl)cc1Cl | 18.7 µM (active) |
| CCN(CC)C(=S)SSC(=S)N(CC)CC | 0.0166 µM (active) |
| CCCCCCCCCCCCCCCCCCCCCCO | inactive |
| Cc1c(OCC(F)(F)F)ccnc1CS(=O)c1nc2ccccc2[nH]1 (stereo not given) | 2.64 µM (active) |
| CC[C@]1(O)C[C@H]2CN(CCc3c([nH]c4ccccc34)[C@@](C(=O)OC)(c3cc4c(cc3OC)N(C=O)[C@H]3[C@@](O)(C(=O)OC)[C@H](OC(C)=O)[C@]5(CC)C=CCN6CC[C@]43[C@@H]65)C2)C1 | 0.0935 µM (active) |
| O=C(NCC1CCCCN1)c1cc(OCC(F)(F)F)ccc1OCC(F)(F)F (stereo not given) | inactive |
| NCCCCNCCCN | 2.96 µM (active) |
| CCCOc1ccc2nc(NC(=O)OC)[nH]c2c1 | 5.26 µM (active) |

| SMILES | Potency |
| --- | --- |
| CCN(CCO)CCCC(C)Nc1ccnc2cc(Cl)ccc12 (stereo not given) | inactive |
| Oc1ccc(-c2nc(-c3ccc(F)cc3)c(-c3ccncc3)[nH]2)cc1 | 9.35 µM (active) |
| CC(C)(S)[C@@H](N)C(=O)O | inactive |
| CC(C)c1ccc2c(c1)c(SC(C)(C)C)c(CC(C)(C)C(=O)O)n2Cc1ccc(Cl)cc1 | 18.7 µM (active) |
| N[C@@H](Cc1cc(I)c(Oc2cc(I)c(O)c(I)c2)c(I)c1)C(=O)O | inactive |
| CCCS(=O)c1ccc2nc(NC(=O)OC)[nH]c2c1 (stereo not given) | 11.8 µM (active) |
| CCC1=C(C)CN(C(=O)NCCc2ccc(S(=O)(=O)NC(=O)NC3CCC(C)CC3)cc2)C1=O (stereo not given) | inactive |
| Nc1nc(N)c(N=O)c(OCC2CCCCC2)n1 | 16.6 µM (active) |
| CCCCC(CC)COC(=O)C(C#N)=C(c1ccccc1)c1ccccc1 (stereo not given) | inactive |
| CC(C)[C@H](N)C(=O)OCCOCn1cnc2c(=O)[nH]c(N)nc21 | inactive |
| O=c1c(O)c(-c2cc(O)c(O)c(O)c2)oc2cc(O)cc(O)c12 | 20.9 µM (active) |
| COc1cc(OC)c(C(=O)CCCN2CCCC2)c(OC)c1 | 0.059 µM (active) |
| CCCCc1ccc2nc(NC(=O)OC)[nH]c2c1 | 4.69 µM (active) |
| COC1=C(OC)C(=O)C(CCCCCCCCCCO)=C(C)C1=O | 18.7 µM (active) |
| O=C1CCc2ccc(OCCCCN3CCN(c4cccc(Cl)c4Cl)CC3)cc2N1 | 18.7 µM (active) |
| CNC[C@H](O)c1ccc(O)c(O)c1 | 13.6 µM (active) |
| C=C(c1ccc(C(=O)O)cc1)c1cc2c(cc1C)C(C)(C)CCC2(C)C | inactive |
| Clc1ccc2c(N3CCN(CCCN4CCN(c5ccnc6cc(Cl)ccc56)CC4)CC3)ccnc2c1 | inactive |
| Cc1cccc(CN2CCN(C(c3ccccc3)c3ccc(Cl)cc3)CC2)c1 (stereo not given) | 23.5 µM (active) |
| CC(C)[N+]1(C)[C@@H]2CC[C@H]1CC(OC(=O)C(CO)c1ccccc1)C2 (stereo not given in full) | inactive |
